Some test systems named below: NCI-H23 lung; NCI-H226 lung; NCI-H322M lung; HOP-62 NSCLC; NCI-H460 lung; NCI-H522 lung; A549/ATCC NSCLC; 786-0 renal; COLO 205 colon; DU-145 prostate; K-562 leukemia; MALME-3M melanoma; MDA-MB-231 breast; RXF 393 renal; SF-268 CNS; SF-295 CNS; UACC-257 melanoma; M14 melanoma; HCT-15 colon; SF-539 CNS.
What all share (assay): NCI-60 one-dose screen, 48 h (100 = growth as untreated, 0 = no growth, -100 = all killed)
Holding throughout (settings): 10 µM unless noted

This is part of a sample that, as a whole, favours compounds with a hit. Of some 83,000 tested, about 20% had one in any assay.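 The endpoint reported here, percent growth, reads 100 for growth as untreated, 0 for no net growth and -100 for all cells dead.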 Values without a mark were called inactive. The source made the active and inactive calls. Rule for the calls: active = growth percent below 10; inactive = the rest.

Turning to `CC[C@]1(O)CC2CN(CCc3c([nH]c4ccccc34)[C@@](C(=O)OC)(c3cc4c(cc3OC)N(C)[C@H]3[C@@](O)(C(=O)OC)[C@H](OC(C)=O)[C@]5(CC)C=CCN6CC[C@]43[C@@H]65)C2)C1` (some centres undefined), the growth with NCI-H23 lung was 16.1%; in the assay with NCI-H226 lung, 48.9%; with NCI-H322M lung, 54.4%; in the assay with HOP-62 NSCLC, 31.7%; in the assay with NCI-H460 lung, 2.54% (active); in the assay on NCI-H522 lung, -17.9% (active). Besides, the growth in the assay with A549/ATCC NSCLC is 17.2%; with 786-0 renal it was 13.8%; with COLO 205 colon it was -50.7% (active); in the assay with DU-145 prostate, -39.8% (active); in the assay on K-562 leukemia, 7.74% (active); in the assay with MALME-3M melanoma, 38.4%. For the same compound, the growth with MDA-MB-231 breast is 5.18% (active); in the assay on RXF 393 renal, 25.9%; in the assay on SF-268 CNS it was 4.83% (active); in the assay on SF-295 CNS it was 12.2%; with UACC-257 melanoma it was 61.9%; in the assay with M14 melanoma, -15.6% (active). Moreover, in the assay with HCT-15 colon, the growth is 6.5% (active).

For the compound `CN(C(=O)c1ccccc1)N(C)C(=O)c1ccccc1`, the growth in the assay with NCI-H23 lung was 110%; in the assay on NCI-H226 lung, 112%; with NCI-H322M lung it was 96.6%; in the assay on HOP-62 NSCLC, 94.7%; with NCI-H460 lung, 109%; in the assay on NCI-H522 lung, 102%. For the same compound, the growth in the assay on A549/ATCC NSCLC is 103%; in the assay on 786-0 renal, 100%; with COLO 205 colon it was 102%; with DU-145 prostate it was 121%; with K-562 leukemia, 107%; with MALME-3M melanoma, 94.4%. Further, the growth in the assay with MDA-MB-231 breast is 107%; with RXF 393 renal, 122%; in the assay with SF-268 CNS, 116%; in the assay with SF-539 CNS it was 108%; with UACC-257 melanoma, 113%; with M14 melanoma, 99.2%. For the same compound, in the assay on HCT-15 colon, the growth was 111%.

For the compound `Cc1cc(C)n2nc(SCC(=O)Nc3sc4c(c3C(N)=O)CCC4)nc2n1`, the growth in the assay on NCI-H23 lung is 101%; in the assay on NCI-H226 lung, 87.1%; with NCI-H322M lung, 99.7%; in the assay with HOP-62 NSCLC it was 93.7%; with NCI-H460 lung, 116%; with NCI-H522 lung it was 94%. Besides, the growth in the assay on A549/ATCC NSCLC was 146%; with 786-0 renal, 96.4%; in the assay on COLO 205 colon, 118%; in the assay with DU-145 prostate, 101%; with K-562 leukemia, 119%; with MALME-3M melanoma it was 106%. Moreover, the growth in the assay with MDA-MB-231 breast was 99.2%; in the assay on RXF 393 renal, 117%; in the assay with SF-268 CNS, 113%; with SF-295 CNS it was 101%; in the assay with SF-539 CNS, 90.8%; in the assay on M14 melanoma, 102%. The growth in the assay on HCT-15 colon was 108%.

Turning to `CN(CC(=O)Nc1nc2ccccc2[nH]1)S(=O)(=O)c1ccc(Cl)cc1`, the growth in the assay on NCI-H23 lung is 126%; with NCI-H226 lung it was 81.7%; with NCI-H322M lung it was 98.3%; in the assay with HOP-62 NSCLC, 69.4%; with NCI-H460 lung, 45.3%; in the assay on NCI-H522 lung it was 80.6%. The growth in the assay on A549/ATCC NSCLC was 111%; with 786-0 renal, 91.9%; in the assay with COLO 205 colon it was 95.6%; with DU-145 prostate, 89.9%; with K-562 leukemia, 95.7%; with MALME-3M melanoma, 100%. Further, the growth in the assay with MDA-MB-231 breast was 99.6%; in the assay with RXF 393 renal it was 122%; in the assay with SF-268 CNS it was 67%; in the assay with SF-295 CNS it was 38.4%; in the assay on SF-539 CNS, 88.5%; with M14 melanoma it was 95.7%. The growth in the assay on HCT-15 colon is 90.8%.

Turning to `Nc1ccc2c(c1)/C(=N/O)c1cc([N+](=O)[O-])ccc1-2`, the growth in the assay with NCI-H23 lung is 71.5%; with NCI-H226 lung, 76.3%; in the assay on NCI-H322M lung, 42%; with HOP-62 NSCLC it was 91.7%; in the assay on NCI-H460 lung it was 27.3%; in the assay with NCI-H522 lung, 55.1%. Besides, the growth with A549/ATCC NSCLC is 49.2%; in the assay with 786-0 renal, 63.1%; in the assay on COLO 205 colon, 104%; in the assay on DU-145 prostate, 46.4%; in the assay on K-562 leukemia, 22.9%; with MALME-3M melanoma it was 57.9%. Further, the growth in the assay with MDA-MB-231 breast was 91.7%; in the assay on RXF 393 renal, 85%; in the assay on SF-268 CNS, 62.6%; in the assay on SF-539 CNS, 60.1%; in the assay on UACC-257 melanoma, 81%; with M14 melanoma, 49.4%. Besides, in the assay on HCT-15 colon, the growth was 61.2%.

For `COc1ccc(C2CC(c3ccc(OC)c(OC)c3)=NN2C(=O)c2cc(OC)c(OC)c(OC)c2)c(OC)c1` (centres undefined), the growth with NCI-H23 lung is 92.6%; in the assay on NCI-H226 lung, 76.4%; in the assay on NCI-H322M lung, 94.8%; in the assay with HOP-62 NSCLC, 76.1%; in the assay with NCI-H460 lung, 78.5%; with NCI-H522 lung, 33.9%. Further, the growth in the assay with A549/ATCC NSCLC was 82.8%; in the assay on 786-0 renal, 66.8%; in the assay with COLO 205 colon, 63.9%; in the assay on DU-145 prostate it was 101%; with K-562 leukemia, 51.3%; with MALME-3M melanoma, 86.7%. In addition, the growth in the assay with MDA-MB-231 breast was 90.3%; with RXF 393 renal it was 48.6%; in the assay on SF-268 CNS, 82%; in the assay with SF-295 CNS, 31%; in the assay on SF-539 CNS, 64.4%; in the assay on UACC-257 melanoma, 61.7%. Moreover, the growth in the assay on M14 melanoma was 63.9%; in the assay on HCT-15 colon it was 67.4%.

With `CSc1nc2c(c(=O)[nH]1)C(c1ccc(Cl)cc1)C1=C(N2)/C(=C/c2ccc(Cl)cc2)CNC1` (centres undefined), the growth with NCI-H23 lung was 69%; in the assay on NCI-H226 lung it was 78.9%; in the assay with NCI-H322M lung, 64.1%; in the assay on HOP-62 NSCLC it was -2.54% (active); in the assay on NCI-H460 lung, 37.3%; in the assay with NCI-H522 lung it was 79.3%. Also, the growth in the assay with A549/ATCC NSCLC is 32.2%; in the assay with 786-0 renal, 88.4%; in the assay with COLO 205 colon, 29.2%; in the assay on DU-145 prostate, 39.3%; with K-562 leukemia, 8.37% (active); in the assay on MALME-3M melanoma it was 91.9%. The growth in the assay on MDA-MB-231 breast was 40.4%; in the assay with RXF 393 renal, 52.3%; in the assay on SF-268 CNS, 10.1%; in the assay with SF-295 CNS it was 69.3%; in the assay on UACC-257 melanoma, 81.9%; with M14 melanoma, 64.1%. Also, in the assay on HCT-15 colon, the growth is 13.5%.
